This is an account of results in paper PMC7862700, “An all-to-all approach to the identification of sequence-specific readers for epigenetic DNA modifications on cytosine”.

Experiment in all cases: DAPPL (digital affinity profiling via proximity ligation, sequencing); 10 mM Tris-HCl pH 7.5, 50 mM NaCl, 1 mM DTT, 4% glycerol, room temperature, 30 min; GST-TFs on glutathione beads, 16-mer random dsDNA library, 0.1% formaldehyde crosslink after washing; high values mean tight binding
One assay deals with T1, FLI1 (Homo sapiens, UniProt Q01543 1-452).
T1 sequence: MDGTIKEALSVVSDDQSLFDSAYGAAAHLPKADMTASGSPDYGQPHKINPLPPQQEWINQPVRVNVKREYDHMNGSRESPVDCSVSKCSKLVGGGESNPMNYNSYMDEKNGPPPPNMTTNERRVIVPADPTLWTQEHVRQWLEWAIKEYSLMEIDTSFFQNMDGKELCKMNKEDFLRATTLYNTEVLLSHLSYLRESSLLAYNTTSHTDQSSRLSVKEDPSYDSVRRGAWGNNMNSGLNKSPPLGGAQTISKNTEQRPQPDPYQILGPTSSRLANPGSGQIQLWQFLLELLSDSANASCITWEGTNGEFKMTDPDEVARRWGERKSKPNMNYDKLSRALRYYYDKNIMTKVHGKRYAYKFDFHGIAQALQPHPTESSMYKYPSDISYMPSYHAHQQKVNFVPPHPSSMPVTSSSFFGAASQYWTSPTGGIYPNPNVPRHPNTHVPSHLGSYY
Particulars: protein: recombinant; tags: N-terminal GST; dsDNA, one strand shown. Summed up:
(§1)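 Binding signal is each hexamer's read frequency for a factor divided by its frequency in the tag-only sample. The factors were GST-fused human transcription factors from yeast, captured on glutathione beads, DNA-barcoded and pooled with that sample. Pools were incubated with 200 nmole of a random double-stranded 16-mer DNA library in Tris/NaCl/DTT/glycerol buffer at room temperature for 30 min, then washed, crosslinked with 0.1% formaldehyde, proximity-ligated with BsaI/T4 ligase (1 h, 37 °C), PCR-amplified and sequenced on an Illumina NextSeq500.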

The target in the next assay is T2, ELK1 (Homo sapiens, UniProt P19419 1-428).
T2 sequence: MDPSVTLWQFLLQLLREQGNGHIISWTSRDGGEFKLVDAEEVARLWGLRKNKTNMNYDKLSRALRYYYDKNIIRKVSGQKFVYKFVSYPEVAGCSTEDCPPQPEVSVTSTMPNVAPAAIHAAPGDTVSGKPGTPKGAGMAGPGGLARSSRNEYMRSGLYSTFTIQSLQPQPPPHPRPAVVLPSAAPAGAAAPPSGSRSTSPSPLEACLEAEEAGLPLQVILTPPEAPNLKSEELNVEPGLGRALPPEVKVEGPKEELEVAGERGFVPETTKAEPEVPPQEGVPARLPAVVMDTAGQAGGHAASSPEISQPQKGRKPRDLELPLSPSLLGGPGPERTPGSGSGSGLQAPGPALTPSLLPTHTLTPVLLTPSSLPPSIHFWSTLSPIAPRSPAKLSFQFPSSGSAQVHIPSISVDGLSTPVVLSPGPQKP
Conditions: protein: recombinant; tags: N-terminal GST; dsDNA, one strand shown. In outline: as §1

In the next assay the target is T3, GABPA (Homo sapiens, UniProt Q06546 1-454).
T3 sequence: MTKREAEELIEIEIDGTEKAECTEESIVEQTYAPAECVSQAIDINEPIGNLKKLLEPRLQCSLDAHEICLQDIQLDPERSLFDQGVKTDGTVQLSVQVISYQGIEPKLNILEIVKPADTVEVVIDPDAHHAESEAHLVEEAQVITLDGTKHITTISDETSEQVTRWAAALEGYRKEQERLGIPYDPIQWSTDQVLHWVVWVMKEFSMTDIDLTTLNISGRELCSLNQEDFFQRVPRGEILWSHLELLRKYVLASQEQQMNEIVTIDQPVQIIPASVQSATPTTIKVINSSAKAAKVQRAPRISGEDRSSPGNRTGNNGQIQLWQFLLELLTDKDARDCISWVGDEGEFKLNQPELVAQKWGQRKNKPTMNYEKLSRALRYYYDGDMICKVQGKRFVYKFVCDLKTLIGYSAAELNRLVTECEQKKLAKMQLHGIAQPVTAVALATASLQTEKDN
Particulars: protein: recombinant; tags: N-terminal GST; dsDNA, one strand shown. Summed up: as §1

The target in a further assay is T4, ERG (Homo sapiens, UniProt P11308 1-479).
T4 sequence: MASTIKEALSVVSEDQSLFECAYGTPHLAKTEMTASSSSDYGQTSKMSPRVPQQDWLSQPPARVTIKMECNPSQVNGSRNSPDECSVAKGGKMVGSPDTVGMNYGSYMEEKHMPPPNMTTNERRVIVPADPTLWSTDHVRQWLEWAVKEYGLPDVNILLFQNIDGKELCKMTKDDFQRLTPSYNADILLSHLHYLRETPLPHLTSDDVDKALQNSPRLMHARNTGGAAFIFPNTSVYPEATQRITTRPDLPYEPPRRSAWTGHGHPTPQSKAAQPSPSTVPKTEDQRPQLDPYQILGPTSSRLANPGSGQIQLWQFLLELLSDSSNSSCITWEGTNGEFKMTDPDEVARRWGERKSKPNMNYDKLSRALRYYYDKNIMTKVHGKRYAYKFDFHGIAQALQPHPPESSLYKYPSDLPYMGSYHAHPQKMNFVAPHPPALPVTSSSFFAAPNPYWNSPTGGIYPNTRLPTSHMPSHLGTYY
Particulars: protein: recombinant; tags: N-terminal GST; dsDNA, one strand shown. In outline:
as §1

In the next assay the target is ELF1 (Homo sapiens, UniProt P32519 1-619). Particulars: protein: recombinant; tags: N-terminal GST; dsDNA, one strand shown. Summed up:
as §1

The target of a further assay is T5, EHF (Homo sapiens, UniProt Q9NZC4 1-300).
T5 sequence: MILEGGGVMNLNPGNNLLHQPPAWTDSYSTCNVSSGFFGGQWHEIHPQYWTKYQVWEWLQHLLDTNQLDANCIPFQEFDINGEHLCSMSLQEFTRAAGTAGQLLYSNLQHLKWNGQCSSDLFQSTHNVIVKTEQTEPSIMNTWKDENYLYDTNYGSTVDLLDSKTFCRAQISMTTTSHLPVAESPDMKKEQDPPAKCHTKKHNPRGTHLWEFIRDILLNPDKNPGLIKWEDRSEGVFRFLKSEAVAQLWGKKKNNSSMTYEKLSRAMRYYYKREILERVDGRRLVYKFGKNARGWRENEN
Particulars: protein: recombinant; tags: N-terminal GST; dsDNA, one strand shown. Summed up:
as §1

The next assay deals with SPI1 (Homo sapiens, UniProt P17947 1-270). Particulars: protein: recombinant; tags: N-terminal GST; dsDNA, one strand shown. In outline: as §1
The next assay has as its target SPIB (Homo sapiens, UniProt Q01892 1-262). Particulars: protein: recombinant; tags: N-terminal GST; dsDNA, one strand shown. In outline: as §1
A further assay has as its target T6, ELK3 (Homo sapiens, UniProt P41970 1-407).
T6 sequence: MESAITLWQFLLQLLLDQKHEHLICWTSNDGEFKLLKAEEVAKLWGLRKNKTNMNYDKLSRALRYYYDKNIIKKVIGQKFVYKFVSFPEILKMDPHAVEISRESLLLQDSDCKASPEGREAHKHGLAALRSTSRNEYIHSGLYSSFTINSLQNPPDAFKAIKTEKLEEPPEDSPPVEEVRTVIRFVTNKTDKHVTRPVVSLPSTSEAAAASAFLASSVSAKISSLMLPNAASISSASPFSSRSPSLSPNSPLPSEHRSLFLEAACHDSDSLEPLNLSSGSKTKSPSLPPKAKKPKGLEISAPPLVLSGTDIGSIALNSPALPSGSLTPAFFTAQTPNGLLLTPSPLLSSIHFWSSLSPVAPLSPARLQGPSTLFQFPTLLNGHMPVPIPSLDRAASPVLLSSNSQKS
Particulars: protein: recombinant; tags: N-terminal GST; dsDNA, one strand shown. In outline:
as §1

The target of another assay is T7, FEV (Homo sapiens, UniProt Q99581 1-238).
T7 sequence: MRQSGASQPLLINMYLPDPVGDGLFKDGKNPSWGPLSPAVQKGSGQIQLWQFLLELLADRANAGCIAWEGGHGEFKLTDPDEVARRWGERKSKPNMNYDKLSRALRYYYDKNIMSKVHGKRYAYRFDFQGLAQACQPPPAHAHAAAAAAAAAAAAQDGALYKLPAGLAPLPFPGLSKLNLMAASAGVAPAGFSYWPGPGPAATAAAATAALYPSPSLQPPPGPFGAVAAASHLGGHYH
Conditions: protein: recombinant; tags: N-terminal GST; dsDNA, one strand shown. Summed up: as §1

Another assay has as its target ETV5 (Homo sapiens, UniProt P41161 1-510). Conditions: protein: recombinant; tags: N-terminal GST; dsDNA, one strand shown. In outline:
as §1

The target in the next assay is HSF1 (Homo sapiens, UniProt Q00613 1-529). Conditions: protein: recombinant; tags: N-terminal GST; chain copies: 3; dsDNA, one strand shown. Summed up: as §1
In the next assay the target is T8, SPIC (Homo sapiens, UniProt Q8N5J4 1-248).
T8 sequence: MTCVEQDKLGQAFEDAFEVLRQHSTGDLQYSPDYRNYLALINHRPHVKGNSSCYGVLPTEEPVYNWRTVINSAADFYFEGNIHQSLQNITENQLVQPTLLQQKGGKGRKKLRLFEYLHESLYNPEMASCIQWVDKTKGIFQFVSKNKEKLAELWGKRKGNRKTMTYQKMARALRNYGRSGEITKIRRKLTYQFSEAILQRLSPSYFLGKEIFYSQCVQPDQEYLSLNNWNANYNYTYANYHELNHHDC
Conditions: protein: recombinant; tags: N-terminal GST; dsDNA, one strand shown. In outline: as §1

Another assay deals with ELF4 (Homo sapiens, UniProt Q99607 1-663). Conditions: protein: recombinant; tags: N-terminal GST; dsDNA, one strand shown. In outline:
as §1

The target of the next assay is T9, ELK4 (Homo sapiens, UniProt P28324-2 1-405).
T9 sequence: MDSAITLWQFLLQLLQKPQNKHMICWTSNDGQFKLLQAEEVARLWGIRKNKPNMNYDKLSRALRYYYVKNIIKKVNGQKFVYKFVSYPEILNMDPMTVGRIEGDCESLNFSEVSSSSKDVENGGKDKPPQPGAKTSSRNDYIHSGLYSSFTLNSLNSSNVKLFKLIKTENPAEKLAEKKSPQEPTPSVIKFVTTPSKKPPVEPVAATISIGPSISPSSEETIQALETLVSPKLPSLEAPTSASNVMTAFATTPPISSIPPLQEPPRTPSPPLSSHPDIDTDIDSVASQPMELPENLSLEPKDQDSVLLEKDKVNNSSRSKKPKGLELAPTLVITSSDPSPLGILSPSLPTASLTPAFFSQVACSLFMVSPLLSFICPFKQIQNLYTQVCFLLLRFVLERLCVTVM
Conditions: protein: recombinant; tags: N-terminal GST; dsDNA, one strand shown. In outline: as §1

A further assay addresses T10, ETV2 (Homo sapiens, UniProt O00321 1-342).
T10 sequence: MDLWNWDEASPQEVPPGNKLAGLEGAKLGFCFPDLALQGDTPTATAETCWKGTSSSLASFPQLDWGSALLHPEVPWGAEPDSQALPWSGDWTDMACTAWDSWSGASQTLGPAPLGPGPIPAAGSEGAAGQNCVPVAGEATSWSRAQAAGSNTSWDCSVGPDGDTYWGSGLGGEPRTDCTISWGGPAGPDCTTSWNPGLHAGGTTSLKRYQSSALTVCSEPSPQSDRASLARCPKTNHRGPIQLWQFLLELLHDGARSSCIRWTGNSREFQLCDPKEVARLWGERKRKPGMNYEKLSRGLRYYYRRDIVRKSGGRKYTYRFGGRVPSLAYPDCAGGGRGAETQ
Particulars: protein: recombinant; tags: N-terminal GST; dsDNA, one strand shown. In outline: as §1

The target of the next assay is T11, ELF3 (Homo sapiens, UniProt P78545 1-371).
T11 sequence: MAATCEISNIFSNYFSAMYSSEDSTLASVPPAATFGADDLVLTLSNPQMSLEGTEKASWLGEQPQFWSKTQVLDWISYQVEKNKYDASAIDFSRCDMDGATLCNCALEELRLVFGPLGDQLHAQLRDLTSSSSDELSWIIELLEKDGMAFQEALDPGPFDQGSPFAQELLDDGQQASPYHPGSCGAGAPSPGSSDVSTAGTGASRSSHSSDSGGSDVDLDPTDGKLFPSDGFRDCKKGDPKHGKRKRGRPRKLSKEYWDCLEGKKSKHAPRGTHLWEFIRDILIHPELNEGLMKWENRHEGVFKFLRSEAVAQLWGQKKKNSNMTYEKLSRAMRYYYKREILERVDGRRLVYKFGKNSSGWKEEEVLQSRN
Particulars: protein: recombinant; tags: N-terminal GST; dsDNA, one strand shown. Summed up:
as §1

For the next assay, the target named is CRX (Homo sapiens, UniProt O43186 1-299). Conditions: protein: recombinant; tags: N-terminal GST; dsDNA, one strand shown. Summed up: as §1
Another assay concerns the target ETV1 (Homo sapiens, UniProt P50549 1-477). Particulars: protein: recombinant; tags: N-terminal GST; dsDNA, one strand shown. In outline: as §1

CRX, sequence (O43186 whole entry): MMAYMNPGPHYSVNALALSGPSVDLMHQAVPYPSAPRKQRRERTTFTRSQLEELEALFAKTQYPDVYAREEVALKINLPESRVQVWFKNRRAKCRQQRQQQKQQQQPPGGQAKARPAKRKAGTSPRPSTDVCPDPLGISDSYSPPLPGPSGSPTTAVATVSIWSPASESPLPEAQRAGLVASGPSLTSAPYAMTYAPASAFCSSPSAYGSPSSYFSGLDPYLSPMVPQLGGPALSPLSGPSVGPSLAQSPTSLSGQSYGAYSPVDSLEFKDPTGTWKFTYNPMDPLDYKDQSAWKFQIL
ELF1, sequence (P32519 whole entry): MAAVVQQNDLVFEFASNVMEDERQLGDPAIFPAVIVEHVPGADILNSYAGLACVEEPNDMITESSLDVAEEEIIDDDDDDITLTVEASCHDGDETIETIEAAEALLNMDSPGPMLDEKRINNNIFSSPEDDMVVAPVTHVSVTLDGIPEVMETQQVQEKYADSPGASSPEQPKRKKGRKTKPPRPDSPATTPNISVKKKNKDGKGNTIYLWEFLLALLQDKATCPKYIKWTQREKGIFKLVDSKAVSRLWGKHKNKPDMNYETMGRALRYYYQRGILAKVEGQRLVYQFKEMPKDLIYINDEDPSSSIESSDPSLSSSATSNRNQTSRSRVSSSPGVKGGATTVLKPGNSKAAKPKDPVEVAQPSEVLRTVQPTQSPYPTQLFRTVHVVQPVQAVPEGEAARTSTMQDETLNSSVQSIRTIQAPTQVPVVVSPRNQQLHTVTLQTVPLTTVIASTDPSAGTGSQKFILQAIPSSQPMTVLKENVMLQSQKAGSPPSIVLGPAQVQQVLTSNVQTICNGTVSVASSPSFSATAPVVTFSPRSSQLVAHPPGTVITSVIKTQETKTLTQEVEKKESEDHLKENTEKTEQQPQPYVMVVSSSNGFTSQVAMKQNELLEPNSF
SPIB, sequence (Q01892 whole entry): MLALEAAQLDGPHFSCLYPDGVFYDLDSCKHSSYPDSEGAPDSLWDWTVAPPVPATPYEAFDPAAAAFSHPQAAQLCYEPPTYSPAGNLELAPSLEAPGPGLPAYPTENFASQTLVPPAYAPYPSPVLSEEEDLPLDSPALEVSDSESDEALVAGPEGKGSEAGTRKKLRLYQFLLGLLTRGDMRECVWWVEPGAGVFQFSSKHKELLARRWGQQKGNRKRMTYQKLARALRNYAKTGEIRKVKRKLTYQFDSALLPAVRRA
ELF4, sequence (Q99607 whole entry): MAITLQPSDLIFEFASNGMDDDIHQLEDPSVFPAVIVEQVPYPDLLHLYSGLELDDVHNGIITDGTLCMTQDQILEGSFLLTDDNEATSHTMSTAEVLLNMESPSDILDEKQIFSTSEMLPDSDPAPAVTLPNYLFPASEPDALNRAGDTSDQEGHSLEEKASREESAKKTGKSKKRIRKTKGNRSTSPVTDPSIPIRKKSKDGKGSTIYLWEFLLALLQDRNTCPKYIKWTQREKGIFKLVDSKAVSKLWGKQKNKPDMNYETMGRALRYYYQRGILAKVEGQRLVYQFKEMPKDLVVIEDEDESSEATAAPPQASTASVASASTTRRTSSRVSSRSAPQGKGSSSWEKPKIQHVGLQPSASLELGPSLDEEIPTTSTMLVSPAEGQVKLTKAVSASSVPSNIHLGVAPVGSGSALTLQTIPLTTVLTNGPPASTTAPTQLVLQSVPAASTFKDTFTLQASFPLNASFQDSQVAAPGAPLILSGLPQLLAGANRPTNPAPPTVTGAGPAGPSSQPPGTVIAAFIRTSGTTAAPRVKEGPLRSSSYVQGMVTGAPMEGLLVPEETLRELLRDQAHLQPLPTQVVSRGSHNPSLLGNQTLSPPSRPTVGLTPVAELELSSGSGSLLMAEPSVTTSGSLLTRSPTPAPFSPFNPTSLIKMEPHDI
ETV5, sequence (P41161 whole entry): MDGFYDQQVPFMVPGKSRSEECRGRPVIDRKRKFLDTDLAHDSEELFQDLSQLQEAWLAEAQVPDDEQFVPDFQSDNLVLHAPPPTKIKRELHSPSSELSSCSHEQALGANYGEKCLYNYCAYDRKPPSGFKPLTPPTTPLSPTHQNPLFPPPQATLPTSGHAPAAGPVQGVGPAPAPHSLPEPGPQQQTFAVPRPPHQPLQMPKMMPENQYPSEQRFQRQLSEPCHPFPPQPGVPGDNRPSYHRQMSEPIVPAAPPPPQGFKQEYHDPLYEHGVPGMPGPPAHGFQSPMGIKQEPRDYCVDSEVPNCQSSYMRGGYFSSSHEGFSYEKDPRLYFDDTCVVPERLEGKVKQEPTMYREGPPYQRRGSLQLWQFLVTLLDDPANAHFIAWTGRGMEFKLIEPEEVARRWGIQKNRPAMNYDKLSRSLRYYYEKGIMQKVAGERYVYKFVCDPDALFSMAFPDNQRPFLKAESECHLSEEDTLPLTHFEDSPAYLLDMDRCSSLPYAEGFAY
ETV1, sequence (P50549 whole entry): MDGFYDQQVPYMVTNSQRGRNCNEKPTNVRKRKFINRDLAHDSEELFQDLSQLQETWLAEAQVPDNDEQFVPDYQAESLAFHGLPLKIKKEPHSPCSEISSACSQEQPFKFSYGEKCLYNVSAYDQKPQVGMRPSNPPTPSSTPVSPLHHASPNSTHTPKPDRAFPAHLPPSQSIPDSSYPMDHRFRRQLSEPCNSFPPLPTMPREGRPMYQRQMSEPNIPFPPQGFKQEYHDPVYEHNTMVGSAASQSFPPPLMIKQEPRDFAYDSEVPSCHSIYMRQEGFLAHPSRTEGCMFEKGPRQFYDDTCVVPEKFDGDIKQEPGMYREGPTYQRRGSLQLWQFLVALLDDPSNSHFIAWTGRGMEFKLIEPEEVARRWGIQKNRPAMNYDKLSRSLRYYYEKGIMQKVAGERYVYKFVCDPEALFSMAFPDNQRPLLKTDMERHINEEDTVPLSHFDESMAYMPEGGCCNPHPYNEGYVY
HSF1, sequence (Q00613 whole entry): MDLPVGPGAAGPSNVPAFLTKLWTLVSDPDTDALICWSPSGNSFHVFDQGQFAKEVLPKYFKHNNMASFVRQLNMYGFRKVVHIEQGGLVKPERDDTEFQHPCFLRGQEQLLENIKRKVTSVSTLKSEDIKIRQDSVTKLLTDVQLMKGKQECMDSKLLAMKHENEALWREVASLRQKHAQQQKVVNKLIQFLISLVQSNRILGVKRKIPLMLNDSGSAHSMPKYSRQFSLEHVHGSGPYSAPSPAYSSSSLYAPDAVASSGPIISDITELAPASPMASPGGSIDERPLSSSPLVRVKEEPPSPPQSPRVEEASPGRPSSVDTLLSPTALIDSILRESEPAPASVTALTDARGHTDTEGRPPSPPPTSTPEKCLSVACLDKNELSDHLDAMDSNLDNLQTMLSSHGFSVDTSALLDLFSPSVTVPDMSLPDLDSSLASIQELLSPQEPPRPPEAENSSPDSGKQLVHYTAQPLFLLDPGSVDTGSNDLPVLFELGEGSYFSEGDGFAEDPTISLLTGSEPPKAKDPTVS

Take CCGCAC: the binding signal in the assay with FLI1 was 1.45 fold enrichment (6-mer frequency, TF over GST control); with ELK1 it was 1.45 fold enrichment (6-mer frequency, TF over GST control); with GABPA it was 1.5 fold enrichment (6-mer frequency, TF over GST control); in the assay with ERG, 1.42 fold enrichment (6-mer frequency, TF over GST control); in the assay with ELF1, 1.55 fold enrichment (6-mer frequency, TF over GST control); with EHF, 1.5 fold enrichment (6-mer frequency, TF over GST control). Besides, the binding signal in the assay with SPI1 is 1.52 fold enrichment (6-mer frequency, TF over GST control); with SPIB, 1.41 fold enrichment (6-mer frequency, TF over GST control); with ELK3, 1.52 fold enrichment (6-mer frequency, TF over GST control); with FEV it was 1.42 fold enrichment (6-mer frequency, TF over GST control); with ETV5 it was 1.4 fold enrichment (6-mer frequency, TF over GST control); in the assay with HSF1, 1.13 fold enrichment (6-mer frequency, TF over GST control). Further, the binding signal with SPIC is 1.27 fold enrichment (6-mer frequency, TF over GST control); with ELF4, 1.5 fold enrichment (6-mer frequency, TF over GST control); in the assay with ELK4, 1.3 fold enrichment (6-mer frequency, TF over GST control); with ETV2, 1.39 fold enrichment (6-mer frequency, TF over GST control); with ELF3 it was 1.39 fold enrichment (6-mer frequency, TF over GST control); in the assay with CRX, 1.02 fold enrichment (6-mer frequency, TF over GST control). Further, the binding signal in the assay with ETV1 is 1.47 fold enrichment (6-mer frequency, TF over GST control).
